Assay [1] can be described thus: AP1 Signaling Pathway (AID 357; active = well fitted curve in either direction with a large enough effect, not every such curve was filed as active;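 also: ME-180 reporter cells stimulated with EGF at its EC50 level; % is scaled to controls: 0 for no effect and ±100 for the full control effect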). Particulars: ME-180 AP-1-bla reporter, EGF-induced, beta-lactamase ratio, 5 h. The method in brief:
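Cells are seeded overnight, exposed to compound titrations and an EC50 level of EGF for 5 hours at 37 °C, then loaded with CCF4 dye for 2.5 hours. Beta-lactamase activity under the AP-1 element is read as a blue/green ratio.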

The target in assay [2] is Cytochrome P450 1A2 (Homo sapiens) (UniProt P05177). Briefly: p450-cyp1a2 (AID 410; calls by dose curve; also: potency is read from the fitted curve at half-maximal effect). The method in brief:
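Read-out is luminescence from luciferin produced by CYP1A2 demethylation of Luciferin-ME (100uM, at Km). Detection reagent stopped the 60 min NADPH-dependent reaction; signals were normalized to 57 uM furafylline.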

The nature of assay [3]: NFAT Signaling Pathway (AID 444; active = well fitted curve in either direction with a large enough effect, not every such curve was filed as active;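 also: carbachol stimulus at about its EC50 of 1 µM final; % is scaled to controls: 0 for no effect and ±100 for the full control effect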). As to conditions: Jurkat NFAT-bla M1, carbachol, beta-lactamase ratio, 5 h. In short, it runs like this: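 Read-out: CCF4 FRET ratio (460 nm/530 nm) after 1 h RT dye loading, used for %activity and AC50 from titration series. Cells: Jurkat NFAT-β-lactamase/M1 line, treated with compound plus 1 uM carbachol for 5 h, 37 °C.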
A short description of assay [4]: Stat Signaling Pathway (AID 446; active = well fitted curve in either direction with a large enough effect, not every such curve was filed as active;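 also: ME-180 cervical cancer cells given 40 pM IL-6 alongside compound; SIE-controlled beta-lactamase reporter measured as 460/530 nm FRET emission ratio; % is scaled to controls: 0 for no effect and ±100 for the full control effect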). Particulars: ME-180 (cervical carcinoma) SIE beta-lactamase reporter, IL-6 stimulated, 5 h. In short, it runs like this: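 Normalization used AC90 stimulation (300 pM IL-6) and AC90 inhibition (125 nM pan-JAK inhibitor at 40 pM IL-6). The underlying signal is SIE-driven beta-lactamase in ME-180 cells after 5 h IL-6 exposure with compound.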
Assay [5] has as its target Glucocorticoid receptor (Homo sapiens) (UniProt P04150). The experiment in a line: GR-GFP Redistribution (AID 450;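 active = compounds whose dose series gives a full or clear partial fitted curve of increased nuclear translocation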; also: potency is read from the fitted curve at half-maximal effect). As to conditions: U2OS GR-GFP nuclear translocation, laser cytometry, 2 h.
Assay [6] has the same target. Briefly: GR-EFC Redistribution (AID 451; calls by dose curve; also: potency is read from the fitted curve at half-maximal effect). Particulars: CHO-K1 GR-EFC translocation, beta-gal luminescence, 2 h. In short, it runs like this: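 Translocation of GR-ED fusion to nuclear EA restores b-gal, read by luminescence after 1 h room-temperature detection. Engineered CHO-K1 biosensor cells, 1,000/well, exposed 2 h at 37 C to titrations up to 46 uM final.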
Assay [7] deals with Mitogen-activated protein kinase 10 (Mus musculus) (UniProt Q61831). Briefly: JNK3 AlphaScreen Assay (AID 530; active = well fitted curve in either direction with a large enough effect, not every such curve was filed as active;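 also: kinase came from lysate of stimulated human HepG2 cells; signal reports phosphorylation of biotinylated GST-cJun 1-79 at Ser73 with 10 µM ATP; % is scaled to controls: 0 for no effect and ±100 for the full control effect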). In short, it runs like this:
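Kinase buffer: 20 mM Tris-HCl pH 7.6, 10 mM MgCl2, 1 mM DTT, 0.1 mM Na3VO4, 0.01% Tween-20; ATP 10 uM. Substrate biotin-GST-cJun(1-79), enzyme from activated HepG2 lysates. Detection by Ser73 phospho-antibody AlphaScreen.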
For orientation: In Alpha technology, singlet oxygen from a donor bead excites a nearby acceptor bead.

Assay [8] addresses 3',5'-cyclic-AMP phosphodiesterase 4B (Homo sapiens) (UniProt Q07343). Briefly: qHTS Assay for Inhibitors of PDE-IV (AID 607; active = well fitted activation curve with a large enough effect in the main read-out, with a control signal flat, not every such curve was filed as active; also: % of control where 0% means no effect). The method in brief: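 HEK293 ACTOne cells with CNG channel (1000/well), endogenous PDE4; membrane potential dye, compounds up to 22.9 uM final. Fluorescence Ex 535/Em 590; RO 20-1724 (100 uM final) as reference.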
In general terms: Quantitative high-throughput screening tests each substance at several concentrations.

Assay [9] has as its target Ubiquitin carboxyl-terminal hydrolase 1 (Homo sapiens) (UniProt O94782). Briefly: Inhibitors of USP1/UAF1: Pilot qHTS (AID 504865).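 Also: rhodamine fluorescence freed from ubiquitin-rhodamine substrate followed over time; top concentration of the series differs between compounds; % is scaled to controls: 0 for no effect and ±100 for the full control effect; nearly all actives have a fitted effect of over 35% in size.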 The method in brief: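 Enzyme-free wells gave the negative control, while test wells held 1nM USP1/UAF1 preincubated with compound for 15 min at room temperature. Ub-Rho at 150nM final started the reaction, and fluorescence at 480/540 nm was recorded kinetically.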

A short description of assay [10]: qHTS Assay for Lipid Storage Modulators (AID 1519; calls by dose curve). As to conditions: Drosophila S3 cells, BODIPY lipid droplet/cell ratio, laser cytometry, cells loaded with oleic acid. The method in brief: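 Cells seeded at 5,000 per well were treated with compounds over a concentration series and loaded with oleic acid (400 uM, as added). Lipid droplet fluorescence (488 nm excitation, 500-530 nm channel) was read by laser-scanning cytometry and normalized to 20 uM Triacsin C.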

Assay [11] deals with Pyruvate kinase (Leishmania mexicana) (UniProt Q27686). The experiment in a line: qHTS Validation Assay for Inhibitors of Leishmania Mexicana Pyruvate Kinase (AID 945).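 Also: 0% = DMSO only neutral control wells.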 The method in brief: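 Eight-point qHTS titrations in triplicate, data normalized to DMSO neutral control. Reaction: 0.2 nM LmPYK E451W mutant, 0.5 mM PEP, 0.1 mM ADP, 7 mM MgCl2, pH 7.2, one hour at room temperature; luminescent ATP detection.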
Pyruvate kinase (Leishmania mexicana), sequence (Q27686 2-499 E452W): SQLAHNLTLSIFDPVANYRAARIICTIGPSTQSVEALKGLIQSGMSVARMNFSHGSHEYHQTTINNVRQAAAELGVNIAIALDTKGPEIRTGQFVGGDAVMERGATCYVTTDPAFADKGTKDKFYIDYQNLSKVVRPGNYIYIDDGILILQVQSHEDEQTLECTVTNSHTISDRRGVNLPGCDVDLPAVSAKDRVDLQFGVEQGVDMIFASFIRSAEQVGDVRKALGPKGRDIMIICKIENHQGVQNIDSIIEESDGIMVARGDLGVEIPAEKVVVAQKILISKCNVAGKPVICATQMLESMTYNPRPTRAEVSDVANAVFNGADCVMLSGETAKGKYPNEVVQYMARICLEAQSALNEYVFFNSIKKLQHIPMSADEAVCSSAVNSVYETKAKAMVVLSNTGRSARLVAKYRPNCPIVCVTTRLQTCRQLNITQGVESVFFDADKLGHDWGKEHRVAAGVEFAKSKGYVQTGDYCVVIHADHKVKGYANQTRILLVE

For assay [12], the target named is Alpha-galactosidase A (Homo sapiens) (UniProt P06280). Briefly: Counterscreen for Glucocerebrosidase Inhibitors: qHTS Assay for Human alpha-Galactosidase at pH 4.5 (AID 992). Also: 0% is about no effect. The method in brief:
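Steps: enzyme (2 nM final), then compound across 0.7 nM to 77 uM, then 80 uM fluorogenic galactopyranoside substrate; incubate 20 min at room temperature; quench at pH 10; measure fluorescence at 365/440 nm.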
A general note: The purpose of a counterscreen is to sort out artefacts and off-target activity.

Assay [13] addresses alpha-glucosidase (Oryza sativa, rice) (UniProt Q653V4). Briefly: Counterscreen for Glucocerebrosidase Inhibitors: qHTS Assay for Rice alpha-Glucosidase at pH 5.0 (AID 997).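 Also: 0% = full activity with enzyme and -100% = basal without enzyme.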 In short, it runs like this: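 Endpoint fluorogenic assay at pH 5.0: compounds (0.7 nM to 77 uM) titrated against 4 nM rice enzyme and 400 uM 4-MU-alpha-glucoside for 20 min at room temperature; NaOH/glycine stop, read ex 365/em 440 nm, Hill-fitted AC50.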

The target of assay [14] is ATP-dependent 6-phosphofructokinase (Trypanosoma brucei brucei) (UniProt O15648). The experiment in a line: qHTS Assay to Find Inhibitors of T. brucei phosphofructokinase: hit validation (AID 492961). In short, it runs like this:
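Measures ADP output of PFK (1.25 nM) at 0.1 mM ATP, 0.5 mM F6P, pH 8.0 TEA buffer with 5 mM MgCl2. No-enzyme wells define full inhibition; uninhibited enzyme wells define zero.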

For assay [15], the target named is Luciferin 4-monooxygenase (Photinus pyralis) (UniProt P08659). The experiment in a line: Biochemical firefly luciferase enzyme assay for NPC (AID 624030).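 Also: purified P. pyralis luciferase at 10 nM with luciferin and ATP substrate; 0% = DMSO and -100% = full luciferase inhibition by PTC124 control; nearly all actives have a fitted effect of over 70% in size.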 The method in brief:
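Direct inhibition of firefly luciferase enzyme (10 nM final, 50 mM Tris Acetate) assessed by luminescence within 5 minutes. Percent activity scaled between DMSO and PTC124 positive control, with concentration-effect curves classified by fit quality and response.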

A short description of assay [16]: qHTS profiling for inhibitors of Plasmodium falciparum proliferation (AID 504749).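 Also: 0% = DMSO vehicle and full inhibition = artemisinin control; nearly all actives have a fitted effect of over 60% in size.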 Particulars: P. falciparum in erythrocytes, SYBR Green DNA, 72 h, at 12.8 µM (top of the series). The method in brief: (§1)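 In a 72 h erythrocytic culture (37 C, humidified, 5% CO2) at 2.5% hematocrit and 0.3% starting parasitemia, compounds were tested; SYBR Green I in detergent lysis buffer stained parasite DNA overnight.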

For another assay, the system named is AS120. The assay is described as above. As to conditions: P. falciparum in erythrocytes, SYBR Green DNA, 72 h; series mostly up to 28.7 µM. In short, it runs like this: as §1
For the next assay, the system named is CP238. Described as above. Particulars: P. falciparum in erythrocytes, SYBR Green DNA, 72 h; series mostly up to 12.8 µM. The method in brief:
as §1

The next assay deals with CP265. The assay is described as above. Particulars: P. falciparum in erythrocytes, SYBR Green DNA, 72 h; series mostly up to 12.8 µM. The method in brief:
as §1

For another assay, the system named is FAB9. The description is as above. Particulars: P. falciparum in erythrocytes, SYBR Green DNA, 72 h; series mostly up to 12.8 µM. In short, it runs like this:
as §1

[17] abbreviates: at 7.69 µM (top of the series) unless noted.
Setting [18] is: measured here: cell count channel max response.
[19] abbreviates: measured here: lipid channel max response.

Where “and” joins values, the source holds several entries; their conditions need not be identical. Identical values can stand only once. Inconclusive results are not listed. Calls of active or inactive are those of the source. Unless noted, calls follow the shape of the dose curve; as a rule, active = well fitted curve in the direction sought with a large enough effect; inconclusive = small, poorly fitted or top-dose-only effect, or another doubt; inactive = no such curve, though single readings can be large; an effect the other way counts as inactive or inconclusive. Some results are limits rather than exact numbers.

The values below come from PubChem BioAssay (NCATS).

Ubiquitin carboxyl-terminal hydrolase 1 (Homo sapiens), sequence (O94782 whole entry, looked up): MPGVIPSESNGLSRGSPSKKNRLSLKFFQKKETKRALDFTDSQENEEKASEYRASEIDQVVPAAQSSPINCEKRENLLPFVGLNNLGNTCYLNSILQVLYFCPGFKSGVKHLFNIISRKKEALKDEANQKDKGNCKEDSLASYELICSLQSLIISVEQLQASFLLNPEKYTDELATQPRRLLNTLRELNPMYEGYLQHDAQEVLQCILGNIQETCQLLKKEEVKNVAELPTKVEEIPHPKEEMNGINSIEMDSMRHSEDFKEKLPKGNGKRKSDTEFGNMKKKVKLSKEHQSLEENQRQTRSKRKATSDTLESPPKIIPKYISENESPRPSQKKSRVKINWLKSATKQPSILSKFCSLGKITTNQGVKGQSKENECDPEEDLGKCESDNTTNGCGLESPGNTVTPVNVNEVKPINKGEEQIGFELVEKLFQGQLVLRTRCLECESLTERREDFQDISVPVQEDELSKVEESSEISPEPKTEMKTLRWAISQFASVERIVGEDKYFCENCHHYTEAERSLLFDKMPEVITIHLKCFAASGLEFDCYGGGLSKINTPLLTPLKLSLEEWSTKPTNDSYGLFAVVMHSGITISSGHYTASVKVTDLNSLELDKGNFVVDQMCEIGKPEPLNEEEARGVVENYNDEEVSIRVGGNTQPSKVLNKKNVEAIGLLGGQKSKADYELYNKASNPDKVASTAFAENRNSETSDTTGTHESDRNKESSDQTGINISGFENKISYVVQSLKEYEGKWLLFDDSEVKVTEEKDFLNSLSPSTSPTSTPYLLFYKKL
3',5'-cyclic-AMP phosphodiesterase 4B (Homo sapiens), sequence (Q07343 whole entry, looked up): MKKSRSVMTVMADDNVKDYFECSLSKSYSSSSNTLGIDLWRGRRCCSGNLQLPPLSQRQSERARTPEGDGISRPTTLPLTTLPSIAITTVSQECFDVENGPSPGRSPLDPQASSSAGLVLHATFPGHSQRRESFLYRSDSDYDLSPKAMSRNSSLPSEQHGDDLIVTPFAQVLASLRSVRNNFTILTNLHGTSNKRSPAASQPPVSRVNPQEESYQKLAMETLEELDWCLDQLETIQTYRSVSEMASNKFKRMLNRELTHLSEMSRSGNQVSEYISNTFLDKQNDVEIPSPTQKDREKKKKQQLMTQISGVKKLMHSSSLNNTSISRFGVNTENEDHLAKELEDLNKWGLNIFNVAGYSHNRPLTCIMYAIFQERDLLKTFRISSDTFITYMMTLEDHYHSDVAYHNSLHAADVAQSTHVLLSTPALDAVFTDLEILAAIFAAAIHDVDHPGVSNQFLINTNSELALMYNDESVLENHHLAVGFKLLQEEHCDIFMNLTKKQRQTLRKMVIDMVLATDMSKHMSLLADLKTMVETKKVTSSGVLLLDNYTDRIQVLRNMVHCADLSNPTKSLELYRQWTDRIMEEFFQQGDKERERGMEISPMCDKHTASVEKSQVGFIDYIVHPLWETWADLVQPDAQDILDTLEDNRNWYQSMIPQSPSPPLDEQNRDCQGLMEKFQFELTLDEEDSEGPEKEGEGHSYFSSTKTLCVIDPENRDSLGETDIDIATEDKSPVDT
Alpha-galactosidase A (Homo sapiens), sequence (P06280 whole entry, looked up): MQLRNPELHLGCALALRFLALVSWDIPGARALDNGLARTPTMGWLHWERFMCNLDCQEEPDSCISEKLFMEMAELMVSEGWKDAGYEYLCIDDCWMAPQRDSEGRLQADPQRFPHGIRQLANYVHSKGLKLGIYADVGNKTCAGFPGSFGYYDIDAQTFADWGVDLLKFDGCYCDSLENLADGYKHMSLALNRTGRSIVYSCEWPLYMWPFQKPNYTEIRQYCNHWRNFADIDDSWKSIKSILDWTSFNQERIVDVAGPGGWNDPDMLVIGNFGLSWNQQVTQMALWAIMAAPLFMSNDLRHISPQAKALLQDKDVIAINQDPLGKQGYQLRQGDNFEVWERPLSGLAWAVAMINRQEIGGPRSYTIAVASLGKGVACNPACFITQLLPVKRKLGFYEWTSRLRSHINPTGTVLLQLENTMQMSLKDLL
Cytochrome P450 1A2 (Homo sapiens), sequence (P05177 whole entry, looked up): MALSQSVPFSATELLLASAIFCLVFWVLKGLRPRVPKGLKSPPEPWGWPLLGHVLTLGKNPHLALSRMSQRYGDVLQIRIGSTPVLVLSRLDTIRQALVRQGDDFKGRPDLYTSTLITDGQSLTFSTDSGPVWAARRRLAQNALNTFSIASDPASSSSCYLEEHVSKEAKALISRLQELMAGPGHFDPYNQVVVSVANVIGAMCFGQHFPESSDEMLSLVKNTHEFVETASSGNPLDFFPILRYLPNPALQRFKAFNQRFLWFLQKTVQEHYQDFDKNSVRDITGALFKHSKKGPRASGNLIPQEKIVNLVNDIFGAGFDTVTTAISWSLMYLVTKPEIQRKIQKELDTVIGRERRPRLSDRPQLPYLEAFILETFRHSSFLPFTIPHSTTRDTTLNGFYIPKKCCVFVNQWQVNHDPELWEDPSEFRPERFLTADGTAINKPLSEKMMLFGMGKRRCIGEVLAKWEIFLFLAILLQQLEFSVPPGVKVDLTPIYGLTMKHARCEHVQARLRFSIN
Glucocorticoid receptor (Homo sapiens), sequence (P04150 whole entry, looked up, the tested form may be a part): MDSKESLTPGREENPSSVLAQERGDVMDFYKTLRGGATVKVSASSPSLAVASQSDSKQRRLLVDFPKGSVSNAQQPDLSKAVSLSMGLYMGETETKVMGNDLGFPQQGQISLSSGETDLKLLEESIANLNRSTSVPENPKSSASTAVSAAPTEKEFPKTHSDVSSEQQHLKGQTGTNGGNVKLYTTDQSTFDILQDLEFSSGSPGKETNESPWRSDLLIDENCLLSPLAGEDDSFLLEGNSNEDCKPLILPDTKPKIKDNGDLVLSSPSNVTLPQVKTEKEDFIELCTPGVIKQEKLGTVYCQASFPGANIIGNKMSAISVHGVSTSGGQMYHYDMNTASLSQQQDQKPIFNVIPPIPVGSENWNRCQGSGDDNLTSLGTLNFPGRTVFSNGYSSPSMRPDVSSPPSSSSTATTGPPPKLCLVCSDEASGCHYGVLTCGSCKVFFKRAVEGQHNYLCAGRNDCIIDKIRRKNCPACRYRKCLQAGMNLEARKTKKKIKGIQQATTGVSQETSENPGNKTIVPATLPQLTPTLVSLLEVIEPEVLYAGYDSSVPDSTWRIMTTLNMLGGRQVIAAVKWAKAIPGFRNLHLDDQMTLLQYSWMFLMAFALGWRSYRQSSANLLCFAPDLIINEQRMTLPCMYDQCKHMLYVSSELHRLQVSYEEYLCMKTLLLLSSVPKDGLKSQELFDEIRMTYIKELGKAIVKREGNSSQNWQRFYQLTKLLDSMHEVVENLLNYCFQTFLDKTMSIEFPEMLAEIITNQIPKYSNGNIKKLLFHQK
ATP-dependent 6-phosphofructokinase (Trypanosoma brucei brucei), sequence (O15648 whole entry, looked up): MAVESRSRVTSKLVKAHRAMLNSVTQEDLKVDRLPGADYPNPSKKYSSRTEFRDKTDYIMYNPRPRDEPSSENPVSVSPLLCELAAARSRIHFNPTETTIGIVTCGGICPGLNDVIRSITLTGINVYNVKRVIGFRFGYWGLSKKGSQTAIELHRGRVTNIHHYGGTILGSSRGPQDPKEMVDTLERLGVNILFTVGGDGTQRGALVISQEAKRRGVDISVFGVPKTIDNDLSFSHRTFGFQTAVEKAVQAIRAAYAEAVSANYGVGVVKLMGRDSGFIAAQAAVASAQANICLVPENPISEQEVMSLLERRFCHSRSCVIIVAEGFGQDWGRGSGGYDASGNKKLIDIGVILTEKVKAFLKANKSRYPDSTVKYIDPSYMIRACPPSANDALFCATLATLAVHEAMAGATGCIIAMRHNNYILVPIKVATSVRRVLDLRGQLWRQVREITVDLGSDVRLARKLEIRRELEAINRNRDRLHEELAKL
Luciferin 4-monooxygenase (Photinus pyralis), sequence (P08659 whole entry, looked up): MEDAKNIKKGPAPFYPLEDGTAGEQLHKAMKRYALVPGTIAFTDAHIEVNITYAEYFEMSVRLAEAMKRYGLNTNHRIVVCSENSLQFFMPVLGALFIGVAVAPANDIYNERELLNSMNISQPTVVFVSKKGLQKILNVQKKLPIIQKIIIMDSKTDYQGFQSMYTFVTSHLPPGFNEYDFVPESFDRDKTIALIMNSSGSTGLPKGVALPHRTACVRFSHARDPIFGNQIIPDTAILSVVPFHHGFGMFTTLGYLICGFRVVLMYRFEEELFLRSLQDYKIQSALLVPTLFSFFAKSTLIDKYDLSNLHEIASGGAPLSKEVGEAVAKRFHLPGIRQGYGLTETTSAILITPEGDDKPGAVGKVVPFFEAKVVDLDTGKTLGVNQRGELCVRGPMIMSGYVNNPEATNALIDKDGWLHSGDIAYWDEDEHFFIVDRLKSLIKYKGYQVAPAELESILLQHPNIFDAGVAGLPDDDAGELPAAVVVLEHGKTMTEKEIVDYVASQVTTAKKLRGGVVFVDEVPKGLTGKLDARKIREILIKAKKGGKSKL

Consider `CN1CCN(c2ncncc2-c2ccc(N(C)C)cc2)CC1`, for which the activity change, negative = inhibition in [1] (setting [17]) is -1.37% (inactive); in [3] (setting [17]) it was 6.42% (inactive). For the same molecule, the Potency in [2] is 12.6 µM (active); in assay [5] it was > 46 µM (inactive); in [6], > 46 µM (inactive). Further, the activity, negative = inhibition in [4] (setting [17]) is 3.73% (inactive). Also, the Potency result in assay [7], in assay [8] and in assay [9] was “inactive” throughout.
Take `CC(=O)Oc1cc(OC(C)=O)c2c(c1)OC(c1ccc(OC(C)=O)c(OC(C)=O)c1)C(OC(C)=O)C2` (stereo not drawn): in assay [10] (at 57.5 µM (top of the series)), the activity change, negative = inhibition is 6.42% (inactive) and -10.2% (inactive). Further, the max response was 0.329% and -6.77% in assay [10] (setting [18]); 6.69% and -15% in [10] (setting [19]). In assay [9], the Potency result was “inactive”.
As for `C[C@@](N)(Cc1ccc(O)cc1)C(=O)O`, the activity change, negative = inhibition was -8.05% [at 38 µM] (inactive) and -6.78% [at 38 µM] (inactive) in assay [1] (setting [17]); -13% [at 38 µM] (inactive) and 8.58% [at 38 µM] (inactive) in assay [3] (setting [17]); 1.23% (inactive) in [10] (at 57.5 µM (top of the series)). The Potency entry in [2], in assay [7], in [8] and in assay [9] was “inactive” in each case. In assay [4] (setting [17]), the activity, negative = inhibition is 3.69% [at 38 µM] (inactive). The Potency in assay [5] and in assay [6] was > 46 µM (inactive) in each case. Further, the result in [11], in assay [12] and in assay [13] was inactive. The results for the max response in assay [10] (setting [18]) and in assay [10] (setting [19]) were 15.7% and 18.3%, respectively.
Turning to `CC1=C(C(=O)O)N2C(=O)[C@@H](NC(=O)[C@@H](N)c3ccccc3)[C@@H]2SC1`, the activity change, negative = inhibition was 16.3% (inactive) in assay [1] (at 17.2 µM (top of the series)), 11% (inactive) in assay [1] (at 38 µM (top of the series)), -9.84% (inactive) in assay [3] (at 17.2 µM (top of the series)) and -0.753% (inactive) in assay [3] (at 38 µM (top of the series)). Besides, the activity, negative = inhibition in [4] (at 17.2 µM (top of the series)) was 10.2% (inactive); in [4] (at 38 µM (top of the series)) it was 30.7% (inactive). Also, the Potency entry in assay [7], in [8] and in [9] was “inactive” throughout. Besides, the molecule was called inactive in assay [11], in [12] and in assay [13].
Regarding `C[N+]1(C)CCC[C@@H](OC(=O)C(O)(c2ccccc2)c2ccccc2)C1`, the results for the activity change, negative = inhibition in assay [1] (setting [17]) and in assay [3] (setting [17]) were 3.62% [at 17.2 µM] (inactive) and -62.4% [at 17.2 µM] (active), respectively. Moreover, the Potency entry (in [2]; in [7]; in [8]; in assay [9]; with AS120; with CP238) was “inactive” in each case. Also, the Potency result with CP265 and in the assay with FAB9 was “inactive” each time. Further, the activity, negative = inhibition was 11.2% [at 17.2 µM] (inactive) in [4] (setting [17]), 9.41% (inactive) in [16] (parasite line A) and 6.69% (inactive) in [16] (parasite line B). Also, the Potency in assay [5] and in assay [6] was > 20.6 µM (inactive) each time. Also, the result in assay [14] and in assay [15] was inactive.
As for `CC1CC2C3CCC4=CC(=O)C=C[C@@]4(C)[C@]3(F)C(O)C[C@]2(C)[C@]1(O)C(=O)CO` (stereo partly drawn), in assay [10] (at 57.5 µM (top of the series)), the activity change, negative = inhibition is -0.857% (inactive) and 2.9% (inactive). Also, the max response in assay [10] (setting [18]) is 20% and 4.4%; in [10] (setting [19]) it was 23.5% and 9.45%. The Potency result in assay [9] was “inactive”.
As to `CCCN1C[C@H](CSC)C[C@H]2c3cccc4[nH]cc(c34)C[C@@H]21`, the activity change, negative = inhibition was -5.45% [at 17.2 µM] (inactive) in [1] (setting [17]) and -0.938% (inactive) in assay [10] (at 25.7 µM (top of the series)). The Potency in [2] is 3.16 µM (active) and 1.58 µM (active); in assay [5], > 20.6 µM (inactive) and > 46 µM (inactive); in [6] it was > 20.6 µM (inactive) and > 46 µM (inactive). For the same molecule, the Potency entry in assay [7] was “inactive”. In addition, the max response is -9.01% in [10] (setting [18]) and -9.12% in [10] (setting [19]).
Turning to `CC(CCC(=O)O)C1CCC2C3C(O)C[C@@H]4CC(O)CC[C@@]4(C)C3CC[C@@]12C` (stereo partly drawn), in assay [10] (at 57.5 µM (top of the series)), the activity change, negative = inhibition is 1.17% (inactive) and 5.02% (inactive). Besides, the max response was 13% and 15.4% in assay [10] (setting [18]); 15% and 25.1% in [10] (setting [19]). Besides, in assay [9], the Potency result was “inactive”.
